TDP1 cell noCPT = qHTS for Inhibitors of human tyrosyl-DNA phosphodiesterase 1 (TDP1): qHTS in cells in absence of CPT; Potency, µM (doses to about 46.2 µM), for the others: top-dose activity change, negative = growth inhibition, hits mostly inhibitors; hit rate 15% among 420,000; DT40 Tdp1-/- hTDP1 cells, no CPT, ATP luminescence, 48 h; further: potency means the concentration at half of the fitted maximal effect; on the % scale 0 is the no-effect control and ±100 the full control effect; nearly all actives have a fitted effect of over 55% in size
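Cells were dispensed at 400 per well, compounds added by pin tool, plates incubated ≥48 hr at 37 °C, then CellTiter-Glo added for 30 min at room temperature before luminescence reading. Line: DT40 Tdp1-/- complemented with hTDP1; camptothecin omitted.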
TGFb inhibitor = TGF-b pathway inhibition; hit rate 1.2% among 410,000; Potency, µM (series often up to 46.1 µM), for inactives: top-dose activity, negative = inhibition, usual class: inhibitors; HepG2 CAGA-GFP TGF-b/SMAD3 reporter, GFP fluorescence, 18 h; TGF-beta stimulated, 500 pg/mL final; further: potency means the concentration at half of the fitted maximal effect; on the % scale 0 is the no-effect control and ±100 the full control effect; nearly all actives have a fitted effect of over 65% in size
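First, reporter cells (HEPG2 CAGA-GFP) rested 2 h at 37 degrees C. Next, compounds were pinned in and TGF-beta added to 500 pg/mL final. After 18 h, GFP was imaged per cell and summed per well.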
IL-1B inflam inh = inflammasome signaling inhibition, IL-1 beta readout | THP-1 LPS/ATP IL-1B secretion, AlphaLISA, 16 h; stronger effect = lower value | activity change, % at 57.5 µM | hit rate 4.7% among 360,000; in the data active means activity change below about -50%; inconclusive means mostly about -30% to -49%; further: on the % scale 0 is the no-effect control and ±100 the full control effect
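Secreted IL-1B measured by AlphaLISA bead assay after 16 h compound exposure of THP-1 cells; compounds (final up to 57.5 uM) added 1 h before LPS (250 ng/mL) and ATP (1.25 mM) stimulation; lower signal means less secretion.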
HepG2 tox = kills HepG2 cells in TGF-b inhibitor counter-screen. HepG2 CAGA-GFP viability, ATP luminescence, 18 h. Potency, µM (series often up to 46.1 µM), without a hit: top-dose activity change, negative = cytotoxicity, actives largely listed as cytotoxic. hit rate 0.76% among 410,000. AID 588856; further: potency means the concentration at half of the fitted maximal effect
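HepG2 CAGA-GFP cells (1000/well, DMEM with 1% FBS) received compound, then TGF-beta at 500 pg/mL final, and were incubated 18 hours at 37 degrees C. Viability was read by CellTiter-Glo luminescence. Media-only wells were set as complete cell-killing and DMSO as no toxicity.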
TDP1 cell CPT = growth inhibition of DT40 Tdp1-/-;hTDP1 cells with camptothecin (screen for TDP1 inhibitors) | hit rate 12% among 420,000 | chicken DT40 Tdp1-/-;hTDP1 cells + 20 nM CPT, ATP luminescence, 48 h | Potency, µM (top dose mostly 46.2 µM), without a hit: at the top dose activity change, negative = growth inhibition, usual class: inhibitors; further: potency means the concentration at half of the fitted maximal effect; on the % scale 0 is the no-effect control and ±100 the full control effect; nearly all actives have a fitted effect of over 55% in size
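Chicken DT40 Tdp1-/- cells stably complemented with human TDP1 were seeded at 400 cells/well in medium containing 20 nM camptothecin, exposed to pin-transferred compounds, and grown at 37 °C for at least 48 hr. Viability was read as ATP luminescence.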
TDP1 block = blocks human tyrosyl-DNA phosphodiesterase 1. recombinant TDP1, AlphaScreen DNA substrate cleavage. Potency, µM (top dose mostly 130 µM), without a hit: at the highest dose activity change, negative = inhibition, most hits filed as inhibitors. hit rate 0.28% among 350,000. AID 485290; further: potency means the concentration at half of the fitted maximal effect; on the % scale 0 is the no-effect control and ±100 the full control effect; nearly all actives have a fitted effect of over 40% in size
Target sequence (Q9NUW8 whole entry, looked up): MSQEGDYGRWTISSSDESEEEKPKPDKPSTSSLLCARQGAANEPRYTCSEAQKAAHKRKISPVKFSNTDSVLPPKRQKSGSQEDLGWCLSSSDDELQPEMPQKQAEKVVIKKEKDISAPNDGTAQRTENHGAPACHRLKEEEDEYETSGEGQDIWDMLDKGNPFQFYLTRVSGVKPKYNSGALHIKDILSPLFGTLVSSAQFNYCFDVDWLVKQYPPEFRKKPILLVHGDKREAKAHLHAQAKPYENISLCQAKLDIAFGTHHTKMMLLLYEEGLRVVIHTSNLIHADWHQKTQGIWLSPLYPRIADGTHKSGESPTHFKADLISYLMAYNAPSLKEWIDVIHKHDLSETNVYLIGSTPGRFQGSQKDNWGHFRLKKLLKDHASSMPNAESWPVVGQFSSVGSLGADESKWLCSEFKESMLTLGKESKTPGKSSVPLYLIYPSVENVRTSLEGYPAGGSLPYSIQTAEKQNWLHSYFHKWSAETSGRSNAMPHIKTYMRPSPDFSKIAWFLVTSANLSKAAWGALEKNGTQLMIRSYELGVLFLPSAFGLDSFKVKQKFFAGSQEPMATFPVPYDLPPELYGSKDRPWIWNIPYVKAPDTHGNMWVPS
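Signal: AlphaScreen proximity between streptavidin donor and anti-FITC acceptor beads on intact substrate. Reaction: Tdp1 1 nM, substrate 15 nM final, 5 min RT after 15 min compound preincubation.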
The depositor's hits bear a star; ? = inconclusive; . = no result given; [ ] = remark or other dose. An excerpt weighted towards active compounds, which were near 19% of everything screened. Unless noted, the call rests on the fitted dose curve; in most records, active means well fitted curve in the direction sought with a large enough effect; inconclusive means small, poorly fitted or top-dose-only effect, or another doubt; inactive means no such curve, though single readings can be large; an effect the other way counts as inactive or inconclusive.

SMILES	TDP1 cell noCPT	TGFb inhibitor	IL-1B inflam inh	HepG2 tox	TDP1 cell CPT	TDP1 block
COC(=O)[C@]1(Sc2ccc(OC)cc2)CC(=O)N[C@@H]1c1ccccc1	18µM*	.	39	.	?	.
Cc1ccc(C(C(=O)NC2CCCCC2)N(Cc2ccco2)C(=O)Cc2c[nH]c3ccccc23)o1 (stereo not drawn)	?	?	-77*	3%	?	6%
Cc1ccc(N(CC(=O)Nc2ccc(Cl)cc2)S(=O)(=O)c2cccc3nonc23)cc1	?	?	.	-45%	?	7%
CC1CN(C(=O)c2cc(-c3ccc(Cl)s3)nc3ccccc23)CC(C)O1 (stereo not drawn)	16µM*	-15%	-53*	-22%	?	-6%
C[C@H](NC(=O)c1nc[nH]c1C(=O)NCCCCCN)C(=O)OCc1ccccc1	-20%	-5%	18	-8%	-12%	-13%
CCN1C(=O)CS/C1=N\S(=O)(=O)c1ccc(Cl)cc1	-6%	34%	2	16%	8%	2%
COc1ccc(NC(=O)Cn2c(=O)n(Cc3ccco3)c(=O)c3sc4ccccc4c32)cc1Cl	-24%	20%	.	-8%	-3%	-1%
CCCOc1ccc(Br)cc1CSC(=N)N	2.1µM*	?	-86*	-58%	6.5µM*	3%
COc1ccc(NC(=O)CSc2c3c(nc4ccccc24)CCC3)c(OC)c1	21µM*	-6%	13	-27%	?	7%
CCN(CC)c1ccc(Nc2cc3n(c(=O)n2)CCc2cc(OC)c(OC)cc2-3)cc1	?	4%	-95*	1%	3%	.
CN1CCN(c2ccc(NC(=O)COc3ccccc3[N+](=O)[O-])cc2)CC1	?	-13%	4	-32%	-2%	5%
CCc1ccc(-c2nn(CC(=O)NC3CCCC3)c3c2cnc2ccc(F)cc23)cc1	-15%	-9%	.	3%	-22%	5%
CC(OC(=O)c1ccc2c(c1)OCCO2)C(=O)NC1CCCCC1C (stereo not drawn)	-29%	2%	45	-4%	9%	0%
Cc1ccc(-n2nc3c(N4CCC(C(=O)N(C)Cc5ccccc5)CC4)nnc(C)c3c2C)cc1	-21%	-15%	.	-21%	-23%	3%
CCOc1ccccc1OCCN1CCC(Cc2ccccc2)CC1	?	2%	-4	-19%	-19%	-5%
COc1ccc(C(C)(NC(C)=O)c2nc(-c3cnc4ccccc4c3)cs2)cc1 (stereo not drawn)	?	7%	-12	-2%	?	.
O=[N+]([O-])c1cccc(OCCCN2CCC(Cc3ccccc3)CC2)c1	?	?	-73*	-34%	?	.
Cc1cc2oc(C(=O)Nc3ccc(S(=O)(=O)N(C)c4ccccc4)cc3)cc(=O)c2cc1C	-3%	-19%	.	-1%	-14%	0%
COc1ccc2c(Sc3ccccc3)c(C(=O)N3CCC(C)CC3)[nH]c2c1	?	14µM*	.	-115%	21µM*	6%
CCCCN(C)C(=O)c1ccc(Nc2nc(C(N)COCc3ccccc3)cs2)nc1 (stereo not drawn)	15µM*	-16%	?	-21%	12µM*	.
CC(C)(C)n1ncc2c(=O)n(Cc3cccc(C(F)(F)F)c3)cnc21	.	?	.	-20%	.	.
CC(C)c1ccc(NC(=O)COC(=O)[C@@H]2CCCN2C(=O)c2cccs2)cc1	7%	-7%	8	4%	-12%	1%
COc1ccc(CC(=O)NC2CCS(=O)(=O)C2)cc1 (stereo not drawn)	1%	6%	-9	4%	-18%	-11%[0.505 µM]
Cc1cccc(N2CCN(S(=O)(=O)c3c(C)[nH]c(C)c3C(=O)N3CCCCC3)CC2)c1C	?	1%	-51*	-17%	21µM*	8%
COc1ccc(NC(=O)CCCN2C(=O)/C(=C\c3ccco3)SC2=S)cc1	16µM*	-11%	-71*	-67%	?	8%

Screening results from PubChem.
